Results on 35 molecules are retold here after PubChem BioAssay (Tox21).

SMILES strings stand for the structures. Several values for one entry are separate records, joined by “and”; a condition that tells them apart may be missing. Identical values can stand only once. Results filed as inconclusive are left out. More than one record can exist for a structure, and the calls need not agree. Activity calls are given as the source filed them. Calls come from the whole dose curve; as a rule, active = well fitted cell-killing curve with a large enough effect in the repeat runs; inconclusive = weak or mixed curves; inactive = no such curve, though single readings can be large or run the other way.
% is set by controls: 0 for no effect and ±100 for the full control effect; potency is the fitted concentration of half-maximal effect.

The nature of one experiment: qHTS assay for identifying genotoxic compounds that show differential cytotoxicity against isogenic chicken DT40 cell lines with known DNA damage response pathways - Rad54/Ku70 mutant cell line (AID 743015). Note: nearly all actives have a fitted effect of over 60% in size. As to conditions: DT40 Rad54/Ku70 mutant viability, CellTiter-Glo, 40 h; series mostly up to 66.8 µM; activity change, negative = cytotoxicity: at the top concentration.
As for `CC(COC(=O)c1ccccc1)OC(=O)c1ccccc1` (stereo not given), the Potency was 61.1 µM (active).
For `O=C(Oc1ccccc1)c1cccc(C(=O)Oc2ccccc2)c1`, the Potency is 67 µM (active).
On the same count and under the same terms, the value for `Brc1ccccc1-c1ccccc1` was 41 µM (active); that for `CNC(=S)NN` was 7.7 µM (active).
The same measure, in the same setting: the value for `CCCCCCCOC(=O)c1ccc(O)cc1` was 54.5 µM (active) and 48.6 µM (active).
On the same count and under the same terms, the value for `O=C(Nc1ccc(Cl)cc1)Nc1ccc(Cl)c(C(F)(F)F)c1` was 5.31 µM (active).
Turning to `O=C1OC(OC(=O)c2cccnc2Nc2cccc(C(F)(F)F)c2)c2ccccc21` (stereo not given), the “activity change, negative = cytotoxicity” value is 8.79% (inactive).
In the case of `CCCCCCCC/C=C\CCCCCCCC(=O)NCc1ccc(O)c(OC)c1`, the Potency was 18.8 µM (active).
The same measure, in the same setting: with `O=Cc1ccc(F)cc1` the figure was 19.3 µM (active); with `Cc1ccc(N)cc1O`, 52 µM (active).
For the molecule `Nc1ncnc2c1ncn2[C@@H]1O[C@H](COP(=O)(O)O)[C@@H](O)[C@H]1O`, the “activity change, negative = cytotoxicity” value was 12.7% (inactive).
Still for that read-out and setting: with `C/C=C/C=N/NC(=O)c1ccncc1` the figure was 1.95% (inactive).
Turning to `CCCCC(CC)COC(=O)c1ccc(O)cc1` (stereo not given), the Potency was 48.6 µM (active).
The same measure, in the same setting: the value for `SCCCCCCCCS` was 54.5 µM (active); that for `CC1=C(/C=C/C(C)=C/C=C/C(C)=C/C(=O)Nc2ccc(O)cc2)C(C)(C)CCC1` was 9.44 µM (active) and 9.94 µM (active).
As for `CCCCCCCCCCCCCOP(=O)(O)O`, the “activity change, negative = cytotoxicity” value was 0.113% (inactive).
For the molecule `CCC(C)(C)c1cc(O)c(C(C)(C)CC)cc1O`, the Potency was 17.2 µM (active).
On the same count and under the same terms, with `CCCCCCCCCCCCCC[n+]1ccccc1` the figure was 0.109 µM (active); with `Clc1ccccc1CN1CCc2sccc2C1`, 26.6 µM (active).
Regarding `CC(C)(C)CC(C)(C)c1ccccc1O`, the Potency is 54.8 µM (active).
On the same count and under the same terms, with `Cc1oc(-c2ccccc2)nc1CCOc1ccc(C[C@H](Nc2ccccc2C(=O)c2ccccc2)C(=O)O)cc1` the figure was 54.5 µM (active); with `Cc1nc(Nc2ncc(C(=O)Nc3c(C)cccc3Cl)s2)cc(N2CCN(CCO)CC2)n1`, 6.68 µM (active).
Take `O=C(O)CC(=O)O`: the “activity change, negative = cytotoxicity” value was -3.46% (inactive).
Same read-out and setting: with `C=C(C)C(=O)OCCC[Si](Cl)(Cl)Cl` the figure was -3.56% [at 95.1 µM] (inactive).
`CCCCCCCCCCCCCCNCCO`: the Potency was 11.9 µM (active).
Same read-out and setting: the value for `O=C1OC(=O)c2cccc3cccc1c23` was 13.8 µM (active); that for `Cc1cc2c(C(C)C)c(O)c(O)c(C=O)c2c(O)c1-c1c(C)cc2c(C(C)C)c(O)c(O)c(C=O)c2c1O` was 11.9 µM (active).
Still for that read-out and setting: the value for `Cc1cccc(C)c1NC(=O)CN1CCN(CCCC(c2ccc(F)cc2)c2ccc(F)cc2)CC1` was 7.17 µM (active).
Take `CCCCCCCCCC(=O)N(C)C`: the “activity change, negative = cytotoxicity” value is -0.629% [at 95.1 µM] (inactive).
Still for that read-out and setting: with `CSc1c(Cl)c(Cl)c(Cl)c(Cl)c1Cl` the figure was 3.72% (inactive).
`C[C@H]1O[C@@H](O[C@H]2[C@@H](O)C[C@H](O[C@H]3[C@@H](O)C[C@H](O[C@H]4CC[C@@]5(C)[C@H](CC[C@@H]6[C@@H]5C[C@@H](O)[C@]5(C)[C@@H](C7=CC(=O)OC7)CC[C@]65O)C4)O[C@@H]3C)O[C@@H]2C)C[C@H](O)[C@@H]1O`: the Potency was 750 nM (active) and 217 nM (active) and 381 nM (active).
Still for that read-out and setting: the value for `NCCCCCCNCCCCCCN` was 5.36 µM (active); that for `Clc1ccc(C(Cn2ccnc2)OCc2c(Cl)cccc2Cl)c(Cl)c1` (stereo not given) was 11.4 µM (active).
On to `S=C(SSSSSSC(=S)N1CCCCC1)N1CCCCC1`, for which the Potency is 0.674 µM (active).
Same read-out and setting: with `Oc1ccc(-c2ccc(O)cc2)cc1` the figure was 24.5 µM (active).

Another experiment in a line: qHTS assay to identify small molecule antagonists of the androgen receptor (AR) signaling pathway - cell viability counter screen (AID 743033; note: nearly all actives have a fitted effect of over 45% in size). As to conditions: AR-bla HEK293 viability, CellTiter-Glo luminescence, 16 h; series mostly up to 58.5 µM; activity change, negative = cytotoxicity: at the top concentration. (In general: qHTS replaces the single test concentration by a dilution series.)
`CC(COC(=O)c1ccccc1)OC(=O)c1ccccc1` (stereo not given): the “activity change, negative = cytotoxicity” value was -0.559% (inactive).
On the same count and under the same terms, with `O=C(Oc1ccccc1)c1cccc(C(=O)Oc2ccccc2)c1` the figure was -17.4% [at 78.9 µM] (inactive).
On the same count and under the same terms, with `Brc1ccccc1-c1ccccc1` the figure was -25.3% (inactive).
Turning to `CNC(=S)NN`, the Potency is 3.89 µM (active).
Same read-out and setting: the value for `CCCCCCCOC(=O)c1ccc(O)cc1` was “inactive”; that for `O=C(Nc1ccc(Cl)cc1)Nc1ccc(Cl)c(C(F)(F)F)c1` was 6.01 µM (active).
Consider `O=C1OC(OC(=O)c2cccnc2Nc2cccc(C(F)(F)F)c2)c2ccccc21` (stereo not given), for which the “activity change, negative = cytotoxicity” value was 3.3% (inactive).
The same measure, in the same setting: the value for `CCCCCCCC/C=C\CCCCCCCC(=O)NCc1ccc(O)c(OC)c1` was 8.25% (inactive); that for `O=Cc1ccc(F)cc1` was 12% (inactive); that for `Cc1ccc(N)cc1O` was -11.7% (inactive).
Same read-out and setting: with `Nc1ncnc2c1ncn2[C@@H]1O[C@H](COP(=O)(O)O)[C@@H](O)[C@H]1O` the figure was -5.5% (inactive).
On the same count and under the same terms, the value for `C/C=C/C=N/NC(=O)c1ccncc1` was -6.9% (inactive).
On to `CCCCC(CC)COC(=O)c1ccc(O)cc1` (stereo not given), for which the Potency entry was “inactive”.
Regarding `SCCCCCCCCS`, the “activity change, negative = cytotoxicity” value is 1.24% (inactive).
For `CC1=C(/C=C/C(C)=C/C=C/C(C)=C/C(=O)Nc2ccc(O)cc2)C(C)(C)CCC1`, the Potency entry is “inactive and 44.8 µM (active)”.
Consider `CCCCCCCCCCCCCOP(=O)(O)O`, for which the “activity change, negative = cytotoxicity” value was -0.356% (inactive).
Same read-out and setting: the value for `CCC(C)(C)c1cc(O)c(C(C)(C)CC)cc1O` was -9.71% (inactive).
As to `CCCCCCCCCCCCCC[n+]1ccccc1`, the Potency was 12.3 µM (active).
For the molecule `Clc1ccccc1CN1CCc2sccc2C1`, the “activity change, negative = cytotoxicity” value is -9.52% (inactive).
As for `CC(C)(C)CC(C)(C)c1ccccc1O`, the Potency is 39.1 µM (active).
Regarding `Cc1oc(-c2ccccc2)nc1CCOc1ccc(C[C@H](Nc2ccccc2C(=O)c2ccccc2)C(=O)O)cc1`, the “activity change, negative = cytotoxicity” value is -15.6% (inactive).
Same read-out and setting: with `Cc1nc(Nc2ncc(C(=O)Nc3c(C)cccc3Cl)s2)cc(N2CCN(CCO)CC2)n1` the figure was -5.09% (inactive).
The same measure, in the same setting: the value for `O=C(O)CC(=O)O` was 4.09% (inactive); that for `C=C(C)C(=O)OCCC[Si](Cl)(Cl)Cl` was -18.1% [at 78.9 µM] (inactive); that for `CCCCCCCCCCCCCCNCCO` was -13.8% (inactive).
On the same count and under the same terms, with `O=C1OC(=O)c2cccc3cccc1c23` the figure was -8.64% [at 78.9 µM] (inactive).
`Cc1cc2c(C(C)C)c(O)c(O)c(C=O)c2c(O)c1-c1c(C)cc2c(C(C)C)c(O)c(O)c(C=O)c2c1O`: the Potency was 21.3 µM (active).
For `Cc1cccc(C)c1NC(=O)CN1CCN(CCCC(c2ccc(F)cc2)c2ccc(F)cc2)CC1`, the “activity change, negative = cytotoxicity” value was -23.6% [at 27 µM] (inactive).
As for `CCCCCCCCCC(=O)N(C)C`, the “activity change, negative = cytotoxicity” value was 0.0144% [at 78.9 µM] (inactive).
On the same count and under the same terms, the value for `CSc1c(Cl)c(Cl)c(Cl)c(Cl)c1Cl` was 4.21% (inactive).
With `C[C@H]1O[C@@H](O[C@H]2[C@@H](O)C[C@H](O[C@H]3[C@@H](O)C[C@H](O[C@H]4CC[C@@]5(C)[C@H](CC[C@@H]6[C@@H]5C[C@@H](O)[C@]5(C)[C@@H](C7=CC(=O)OC7)CC[C@]65O)C4)O[C@@H]3C)O[C@@H]2C)C[C@H](O)[C@@H]1O`, the Potency is 84.9 nM (active) and 15.5 nM (active) and 30.6 nM (active).
Consider `NCCCCCCNCCCCCCN`, for which the “activity change, negative = cytotoxicity” value was 0.852% (inactive).
The same measure, in the same setting: with `Clc1ccc(C(Cn2ccnc2)OCc2c(Cl)cccc2Cl)c(Cl)c1` (stereo not given) the figure was -36.5% [at 27 µM] (inactive).
On to `S=C(SSSSSSC(=S)N1CCCCC1)N1CCCCC1`, for which the Potency was 0.68 µM (active).
Regarding `Oc1ccc(-c2ccc(O)cc2)cc1`, the “activity change, negative = cytotoxicity” value is 5.59% [at 78.9 µM] (inactive).
